Screening data deposited in PubChem by National Center for Advancing Translational Sciences (NCATS).
HT1080NT lethal = kills 2HG-producing HT-1080-NT fibrosarcoma cells. HT-1080-NT fibrosarcoma viability, CellTiter-Glo ATP luminescence, 48 h. Potency, µM (top dose mostly 46.1 µM), most hits filed as cytotoxic. 360,000 compounds, 1.6% hits. AID 686970;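 further: NT is the 2HG producing partner of a matched IDH1 knockdown line; nearly all actives have a fitted effect of over 55% in size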
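Fibrosarcoma NT cells, 750 per well in 5% FBS RPMI, were exposed to compound for 48 hours. Viability: CellTiter-Glo luminescence.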
DT40 TDP1 CPT = DT40-hTDP1 cell growth loss with CPT | chicken DT40 Tdp1-/-;hTDP1 cells + 20 nM CPT, ATP luminescence, 48 h | Potency, µM (top dose mostly 46.2 µM), most hits filed as inhibitors | 420,000 compounds, 12% hits | AID 686979; further: nearly all actives have a fitted effect of over 55% in size
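Chicken DT40 Tdp1-/- cells stably complemented with human TDP1 were seeded at 400 cells/well in medium containing 20 nM camptothecin, exposed to pin-transferred compounds, and grown at 37 °C for at least 48 hr. Viability was read as ATP luminescence.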
HT1080 IDH1KD tx = HT-1080 IDH1 knockdown cell toxicity (counter line); AID 686971; HT-1080 IDH1 knockdown viability, ATP luminescence, 48 h; Potency, µM (doses to about 46.1 µM), hits mostly cytotoxic; 360,000 compounds, 2% hits
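CellTiter-Glo luminescence after 48 h compound exposure at 37 degrees C of IDH1-knockdown HT-1080 cells in 5% FBS RPMI. %Activity scaled between DMSO wells and cell-free media wells, with curves fitted and assigned curve classes.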
KB-V1 cytotox = kills drug-selected multidrug resistant KB-V1 cells. KB-V1 MDR cells viability, CellTiter-Glo, 72 h. Potency, µM (top dose mostly 46.1 µM), hits mostly cytotoxic. 400,000 compounds, 3.4% hits; further: nearly all actives have a fitted effect of over 60% in size
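Cytotoxicity via CellTiter-Glo luminescence after 72 h compound exposure at 37 degrees C. Cells: drug-selected KB-V1 line, DMEM phenol-red free plus 10% FBS. Compounds tested at multiple concentrations; normalized data fitted to concentration-effect curves.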
TDP1 cell noCPT = qHTS for Inhibitors of human tyrosyl-DNA phosphodiesterase 1 (TDP1): qHTS in cells in absence of CPT; DT40 Tdp1-/- hTDP1 cells, no CPT, ATP luminescence, 48 h; Potency, µM (doses to about 46.2 µM), actives largely listed as inhibitors; 420,000 compounds, 15% hits; AID 686978, 2013; further: nearly all actives have a fitted effect of over 55% in size
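Growth kinetics read by CellTiter-Glo luminescence after ≥48 hr at 37 °C. Cells: DT40 Tdp1-/- stably carrying human TDP1, 400 per well, compound exposure in the absence of CPT (DMSO vehicle).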
KB-3-1 tox = KB-3-1 parental cell cytotoxicity; 400,000 compounds, 1.4% hits; KB-3-1 viability, CellTiter-Glo ATP luminescence, 72 h; AID 1347075; Potency, µM (series often up to 46.1 µM), most hits filed as cytotoxic; further: nearly all actives have a fitted effect of over 60% in size
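Cytotoxicity in the drug-sensitive parental line KB-3-1 was scored as loss of CellTiter-Glo luminescence following 72 h incubation with compound. Values come from curve fitting of normalized concentration-response data.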
Each line names hits and unclear results; the compound was inactive in the other large screens. The list is not random: actives were taken first. Their share in the collection is about 19%. The call rests on the fitted dose curve; in most records, active means well fitted curve in the direction sought with a large enough effect; inconclusive means small, poorly fitted or top-dose-only effect, or another doubt; inactive means no such curve, though single readings can be large; an effect the other way counts as inactive or inconclusive.

CC(C)c1ccccc1NC(=O)COC(=O)Cc1c[nH]c2ccccc12	DT40 TDP1 CPT 0.082µM
CC(C)(C)[C@H]1COC(=O)[C@@H](NC(=O)OCC2c3ccccc3-c3ccccc32)C/C=C\C[C@@H](CC(=O)N[C@@H](CO)Cc2ccccc2)C(=O)N1	DT40 TDP1 CPT 9.2µM, KB-V1 cytotox inconclusive, TDP1 cell noCPT 6.5µM
O=C(COC(=O)C(CO)NS(=O)(=O)c1ccc(Br)cc1)Nc1ccc2c(c1)OCCO2 (configuration not stated)	none
CCc1c(-c2ccccc2OC)ncn1Cc1cccc(-c2ccccc2)c1	HT1080NT lethal 14.6µM, DT40 TDP1 CPT 0.651µM, HT1080 IDH1KD tx 8.2µM, KB-V1 cytotox inconclusive, TDP1 cell noCPT 0.517µM, KB-3-1 tox 13µM
COc1c(F)c(F)c(C(=O)Nc2ccc(-c3nc4ccccc4[nH]3)cc2)c(F)c1F	DT40 TDP1 CPT 6.51µM, TDP1 cell noCPT 4.61µM
CC(=O)N1CCc2c(sc3c2c(=O)n(-c2ccccc2)c(=O)n3CC(=O)Nc2ccccc2C)C1	KB-V1 cytotox inconclusive (no result: HT1080NT lethal, HT1080 IDH1KD tx)
Cc1ccc(C)c(NC(=O)CCS(=O)(=O)c2cccc3nsnc23)c1	none (no result: HT1080NT lethal, HT1080 IDH1KD tx)
Cc1cccc(C)c1NC(=O)C1(C)CN(S(C)(=O)=O)CC(=O)N1Cc1cccs1 (configuration not stated)	DT40 TDP1 CPT inconclusive
COC(=O)c1c(CCl)noc1C(=O)NCC1CCCO1 (configuration not stated)	DT40 TDP1 CPT inconclusive, HT1080 IDH1KD tx 23µM
CCOC(=O)CSc1nc2ccc(NC(=O)c3ccc(F)cc3)cc2s1	none (no result: HT1080NT lethal, HT1080 IDH1KD tx)
CSc1ccc(CNC(=O)CCn2ccc3cc(S(=O)(=O)N4CCCC4)ccc32)cc1	DT40 TDP1 CPT inconclusive, KB-V1 cytotox inconclusive, TDP1 cell noCPT inconclusive, KB-3-1 tox inconclusive
COc1ccc(S(=O)(=O)NC(=O)C2(C)CCN2C(=O)c2c(C)noc2C)cc1 (configuration not stated)	HT1080NT lethal inconclusive
O=C(c1ccccc1)N1N=C(c2ccccc2)CC1c1ccc2nccnc2c1 (configuration not stated)	DT40 TDP1 CPT inconclusive, KB-V1 cytotox 7.31µM, TDP1 cell noCPT inconclusive
COc1ccc(CCNC(=O)c2cc3c(=O)n4cccc(C)c4nc3n(Cc3ccco3)c2=N)cc1OC	DT40 TDP1 CPT inconclusive, TDP1 cell noCPT 25.9µM
CC(C(c1ccc2c(c1)OCO2)c1c(N)n(C)c(=O)n(C)c1=O)[N+](=O)[O-] (configuration not stated)	DT40 TDP1 CPT inconclusive, KB-V1 cytotox inconclusive, TDP1 cell noCPT 16µM
CCOC(=O)c1c(NC(=O)/C=C\C(=O)O)sc(C)c1-c1ccccc1	HT1080NT lethal inconclusive, DT40 TDP1 CPT inconclusive, HT1080 IDH1KD tx inconclusive, TDP1 cell noCPT inconclusive
O=C1N/C(=N\N=C\c2cccs2)SC1Cc1ccc(Cl)c(Cl)c1 (configuration not stated)	TDP1 cell noCPT inconclusive
COCc1cc(=O)[nH]c(-c2ccccc2OC(F)(F)F)n1	none
O=C(O)/C=C/C(=O)c1ccc2c(c1)CCc1ccccc1-2	HT1080NT lethal 18.4µM, DT40 TDP1 CPT 4.11µM, HT1080 IDH1KD tx inconclusive, KB-V1 cytotox inconclusive, TDP1 cell noCPT 3.66µM, KB-3-1 tox 13µM
CCOc1ccc(N(CC(=O)NC(C(C)C)C(C)C)S(=O)(=O)c2ccc(OC)c(OC)c2)cc1	DT40 TDP1 CPT inconclusive, TDP1 cell noCPT 23.1µM
CN(C)c1cccc(C(=O)Nc2nnc(Cc3ccccc3)s2)c1	DT40 TDP1 CPT inconclusive, KB-V1 cytotox inconclusive, TDP1 cell noCPT inconclusive
Oc1ccc(NC(=S)Nc2ccc(F)cc2)cc1	TDP1 cell noCPT inconclusive
COc1cc(F)ccc1-c1csc(C(O)c2ccccc2)n1 (configuration not stated)	DT40 TDP1 CPT 26µM, TDP1 cell noCPT inconclusive
Cc1ccc(NC(=O)CSc2nc3ccc(NC(=O)CCc4ccccc4)cc3s2)cc1	DT40 TDP1 CPT inconclusive, TDP1 cell noCPT inconclusive (no result: HT1080NT lethal, HT1080 IDH1KD tx)
COc1cccc(OCC(O)CN2CCC(Cc3ccccc3)CC2)c1 (configuration not stated)	DT40 TDP1 CPT inconclusive, TDP1 cell noCPT 18µM, KB-3-1 tox inconclusive
CCCCN(CCCC)CCNC(=O)c1cc(-c2cccnc2)nc2ccc(S(=O)(=O)N3CCC(C)CC3)cc12	DT40 TDP1 CPT 3.7µM (no result: HT1080NT lethal, HT1080 IDH1KD tx, KB-V1 cytotox, KB-3-1 tox)
CCc1nn2c(=O)cc(COC(=O)c3ccccc3NC(=O)C3CCCCC3)nc2s1	none (no result: HT1080NT lethal, HT1080 IDH1KD tx, KB-V1 cytotox, KB-3-1 tox)
CC(=O)Nc1ccc(S(=O)(=O)O)c2cc(S(=O)(=O)O)c(N=Nc3ccc(N=Nc4ccc(S(=O)(=O)O)cc4)c4ccc(S(=O)(=O)O)cc34)c(O)c12	DT40 TDP1 CPT 8.9µM, KB-V1 cytotox inconclusive, TDP1 cell noCPT 13µM, KB-3-1 tox inconclusive (no result: HT1080NT lethal, HT1080 IDH1KD tx)
Cn1nc(C(C)(C)C)cc1NC(=O)C1(C)CCN1C(=O)c1ccccc1CCc1ccccc1 (configuration not stated)	HT1080NT lethal inconclusive, DT40 TDP1 CPT 18µM, HT1080 IDH1KD tx inconclusive, TDP1 cell noCPT inconclusive
CCOC(=O)C1(C)CCCN(C(=O)c2cc(C)oc2C)C1 (configuration not stated)	DT40 TDP1 CPT inconclusive, TDP1 cell noCPT inconclusive
O=C(c1c(F)cccc1F)N(Cc1cccs1)C1CCCC1	DT40 TDP1 CPT 12µM, TDP1 cell noCPT 9.2µM
CCc1ccccc1SCc1noc(C(=O)NCC2CCCO2)c1C(=O)O (configuration not stated)	none
COc1ccc(C(=O)C2CCCN(C3Cc4ccccc4C3)C2)c(OC)c1 (configuration not stated)	HT1080NT lethal inconclusive, DT40 TDP1 CPT 21µM, HT1080 IDH1KD tx inconclusive, TDP1 cell noCPT 10µM
OCCNc1nc(Nc2ccc(Br)cc2)nc2ccccc12	HT1080NT lethal inconclusive, DT40 TDP1 CPT 5.8µM, HT1080 IDH1KD tx inconclusive, KB-V1 cytotox inconclusive, TDP1 cell noCPT 6.5µM
CCc1noc(N)c1C(=O)Nc1ccc(F)c(Cl)c1	KB-V1 cytotox inconclusive
COCCNC(=O)CCCN1C(=O)CCn2nc(-c3cccn3C)cc21	none (no result: HT1080NT lethal, HT1080 IDH1KD tx)
